# Results filed as inconclusive are left out. Active and inactive are the calls of the source. Calls come from the whole dose curve; as a rule, active = well fitted curve in the direction sought with a large enough effect; inconclusive = small, poorly fitted or top-dose-only effect, or another doubt; inactive = no such curve, though single readings can be large; an effect the other way counts as inactive or inconclusive.
# Assay: qHTS of pediatric cancer cell lines to identify multiple opportunities for drug repurposing: Confirmatory screen for RD cells (AID 1347124);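 note: cells exposed to compound for 48 h before viability readout; nearly all actives have a fitted effect of over 65% in size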
# Conditions: RD rhabdomyosarcoma cell viability; series mostly up to 45.9 µM
# Method in brief: (§1)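 Viability after 48 h compound treatment at 37C, 500-1,000 cells/well, read as ATP luminescence with CellTiter-Glo. Primary screens used 11-point (MIPE, 0.78 nM-46 µM) or 8-point (NPC, 0.59 nM-46 µM) final concentrations; follow-up screens used 11-point dilutions.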
# Potency is the fitted concentration of half-maximal effect.
row,SMILES,Potency
1,COCCn1c2c([n+](Cc3cnccn3)c1C)C(=O)c1ccccc1C2=O,0.0261 µM (active)
2,O=C(C=Cc1cccc(S(=O)(=O)Nc2ccccc2)c1)NO,5.37 µM (active)
3,Cc1ccc(C(=O)Nc2ccc(CN3CCN(C)CC3)c(C(F)(F)F)c2)cc1C#Cc1cnc2cccnn12,20.8 µM (active)
4,CNC(=O)c1nn(C)c2c1C(C)(C)Cc1cnc(Nc3ccc(N4CCN(C)CC4)cc3)nc1-2,0.233 µM (active)
5,Nc1ccccc1NC(=O)c1ccc(CNC(=O)OCc2cccnc2)cc1,13.5 µM (active)
6,CC(C)c1cc(C(=O)N2Cc3ccc(CN4CCN(C)CC4)cc3C2)c(O)cc1O,0.522 µM (active)
7,COc1cc2c(NC3CCN(C(C)C)CC3)nc(C3CCCCC3)nc2cc1OCCCN1CCCC1,26.1 µM (active)
8,O=c1[nH]nc(Sc2ncc([N+](=O)[O-])s2)n1-c1ccc2c(c1)OCCO2,9.27 µM (active)
9,Cc1nc(N)ncc1-c1nc(N2CCOCC2)c2sc(C(C)(C)O)cc2n1,1.17 µM (active)
10,Nc1cc(C(F)(F)F)c(-c2cc(N3CCOCC3)nc(N3CCOCC3)n2)cn1,5.85 µM (active)
11,COc1ccc(-n2nc(C(N)=O)c3c2C(=O)N(c2ccc(N4CCCCC4=O)cc2)CC3)cc1,1.31 µM (active)
12,C=CC(=O)Nc1cc2c(Nc3ccc(F)c(Cl)c3)ncnc2cc1C#CC(C)(C)N1CCN(C)CC1,6.03 µM (active)
13,Cc1cn2c(-c3cn[nH]c3)cnc2c(Nc2ccc(C(=O)N3CCNCC3)cc2F)n1,inactive
14,O=C(NC1CCNCC1)c1[nH]ncc1NC(=O)c1c(Cl)cccc1Cl,0.737 µM (active)
15,CCNC(=O)Nc1ccc2ncc(Nc3ccc(C)cc3)nc2n1,inactive
16,CC(C)(C)c1cnc(CSc2cnc(NC(=O)C3CCNCC3)s2)o1,0.585 µM (active)
17,CC(C)CC(=O)Nc1n[nH]c2c1CN(C(=O)C1CCN(C)CC1)C2(C)C,6.57 µM (active)
18,Cc1ccc(-c2ncn(-c3ccc(Nc4nccc(-c5cccc(N6CCOCC6)c5)n4)cc3)n2)cn1,0.24 µM (active)
19,CCn1cc(-c2ccnc3[nH]c(-c4cccc(CN(C)C)c4)cc23)c(-c2ccc(NC(=O)N(C)C)cc2)n1,1.04 µM (active)
20,Cc1nc(Nc2n[nH]c3c2CN(C(=O)N[C@H](CN(C)C)c2ccccc2)C3(C)C)c2sccc2n1,inactive
21,CC(C)(C)c1cc(C(C)(C)C)c(NC(=O)c2c[nH]c3ccccc3c2=O)cc1O,29.3 µM (active)
22,COc1cccc(-c2ccc(NC(=O)C3=C(C(=O)O)CCC3)c(F)c2)c1,1.17 µM (active)
23,COc1ccc(-c2cc3c(C)nc(N)nc3n(C3CCC(OCCO)CC3)c2=O)cn1 (stereo not given),inactive
24,CCn1nnc2c(N3CCOCC3)nc(-c3ccc(NC(=O)Nc4ccc(C(=O)N5CCN(C)CC5)cc4)cc3)nc21,0.414 µM (active)
25,C=CCn1c(=O)c2cnc(Nc3ccc(N4CCN(C)CC4)cc3)nc2n1-c1cccc(C(C)(C)O)n1,0.737 µM (active)
26,CC(C)(C)OC(=O)Nc1ccc(-c2cc(C(=O)NCCCCCCC(=O)NO)no2)cc1,5.22 µM (active)
27,CN1CC[C@@H](c2c(O)cc(O)c3c(=O)cc(-c4ccccc4Cl)oc23)[C@@H](O)C1,0.737 µM (active)

# Assay: qHTS of pediatric cancer cell lines to identify multiple opportunities for drug repurposing: Confirmatory screen for Rh18 cells (AID 1347125); note: nearly all actives have a fitted effect of over 55% in size
# Conditions: Rh18 rhabdomyosarcoma cells, viability; series mostly up to 45.9 µM
# Method in brief: as §1
row,SMILES,Potency
1,COCCn1c2c([n+](Cc3cnccn3)c1C)C(=O)c1ccccc1C2=O,0.0147 µM (active)
2,O=C(C=Cc1cccc(S(=O)(=O)Nc2ccccc2)c1)NO,1.91 µM (active)
3,Cc1ccc(C(=O)Nc2ccc(CN3CCN(C)CC3)c(C(F)(F)F)c2)cc1C#Cc1cnc2cccnn12,10.4 µM (active)
4,CNC(=O)c1nn(C)c2c1C(C)(C)Cc1cnc(Nc3ccc(N4CCN(C)CC4)cc3)nc1-2,4.65 µM (active)
5,NC(=O)c1cccc2cn(-c3ccc([C@@H]4CCCNC4)cc3)nc12,inactive
6,Nc1ccccc1NC(=O)c1ccc(CNC(=O)OCc2cccnc2)cc1,7.59 µM (active)
7,CC(=O)Nc1nc(C)c(-c2ccc(Cl)c(S(=O)(=O)NCCO)c2)s1,11.7 µM (active)
8,Cc1[nH]nc2ccc(-c3cncc(OC[C@@H](N)Cc4ccccc4)c3)cc12,8.27 µM (active)
9,CN(c1ncccc1CNc1nc(Nc2ccc3c(c2)CC(=O)N3)ncc1C(F)(F)F)S(C)(=O)=O,inactive
10,CC(C)c1cc(C(=O)N2Cc3ccc(CN4CCN(C)CC4)cc3C2)c(O)cc1O,0.657 µM (active)
11,Cc1nc(N)ncc1-c1nc(N2CCOCC2)c2sc(C(C)(C)O)cc2n1,1.65 µM (active)
12,COc1c(OCCCN2CCOCC2)ccc2c3n(c(=NC(=O)c4cnc(N)nc4)nc12)CCN3,0.644 µM (active)
13,COc1ccc(-n2nc(C(N)=O)c3c2C(=O)N(c2ccc(N4CCCCC4=O)cc2)CC3)cc1,inactive
14,C=CC(=O)Nc1cc2c(Nc3ccc(F)c(Cl)c3)ncnc2cc1C#CC(C)(C)N1CCN(C)CC1,6.03 µM (active)
15,CCNC(=O)Nc1ccc2ncc(Nc3ccc(C)cc3)nc2n1,inactive
16,C=CC(=O)Nc1cccc(Oc2nc(Nc3ccc(N4CCN(C)CC4)cc3OC)ncc2Cl)c1,20.8 µM (active)
17,CC(C)CC(=O)Nc1n[nH]c2c1CN(C(=O)C1CCN(C)CC1)C2(C)C,inactive
18,CNC(=O)c1c(F)cccc1Nc1nc(Nc2cc3c(cc2OC)CCN3C(=O)CN(C)C)nc2[nH]ccc12,14.7 µM (active)
19,Cc1ccc(-c2ncn(-c3ccc(Nc4nccc(-c5cccc(N6CCOCC6)c5)n4)cc3)n2)cn1,0.107 µM (active)
20,CCn1cc(-c2ccnc3[nH]c(-c4cccc(CN(C)C)c4)cc23)c(-c2ccc(NC(=O)N(C)C)cc2)n1,16.5 µM (active)
21,Cc1cc(N2CCOCC2)cc2[nH]c(-c3c(NC[C@@H](O)c4cccc(Cl)c4)cc[nH]c3=O)nc12,3.29 µM (active)
22,CNC(=O)CN1CCC(Oc2cc3c(Nc4cccc(Cl)c4F)ncnc3cc2OC)CC1,5.85 µM (active)
23,COc1cccc(-c2ccc(NC(=O)C3=C(C(=O)O)CCC3)c(F)c2)c1,inactive
24,COc1ccc(-c2cc3c(C)nc(N)nc3n(C3CCC(OCCO)CC3)c2=O)cn1 (stereo not given),inactive
25,CCn1nnc2c(N3CCOCC3)nc(-c3ccc(NC(=O)Nc4ccc(C(=O)N5CCN(C)CC5)cc4)cc3)nc21,1.04 µM (active)
26,Nc1ccn([C@@H]2O[C@H](CO)[C@H](O)C2(F)F)c(=O)n1,2.93 µM (active)
27,CC(C)(C)OC(=O)Nc1ccc(-c2cc(C(=O)NCCCCCCC(=O)NO)no2)cc1,4.65 µM (active)
28,CN1CC[C@@H](c2c(O)cc(O)c3c(=O)cc(-c4ccccc4Cl)oc23)[C@@H](O)C1,1.17 µM (active)

# — PubChem BioAssay (NCATS)
